# Bioassay records from PubChem BioAssay.
# This is a sample that favours compounds with a hit; in the whole collection about 2.9% have one here.
# SKN-1 inh: blocks SKN-1 activity in C. elegans; C. elegans VP596 Pgst-4::GFP/RFP ratio, acrylamide-induced, 24 h; inhibition, % at 21.8 µM; 360,000 tested, 0.49% active; AID 624304;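 active = interference check ratio from 0.5 to 1.5 plus GFP to RFP signal ratio inhibition reaching or exceeding a fixed threshold, cut at about 30% in these data, passing the limit was not always enough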
# EP2 mod: modulates human prostaglandin E2 receptor EP2 signaling | P43116 | EP2-expressing cells, cAMP HTRF FRET, PGE2 co-stimulation | induction, % at 25 µM | 260,000 tested, 0.83% active;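 active = compounds whose cAMP rise, as percent of the full-agonist control response, exceeds 60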;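 note: rat C6 glioma line stably carrying human EP2 under a CMV promoter; the protocol text gives 20 µM as final concentration; 100% = response of wells given 1 µM PGE2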
# Target sequence (P43116 whole entry, looked up): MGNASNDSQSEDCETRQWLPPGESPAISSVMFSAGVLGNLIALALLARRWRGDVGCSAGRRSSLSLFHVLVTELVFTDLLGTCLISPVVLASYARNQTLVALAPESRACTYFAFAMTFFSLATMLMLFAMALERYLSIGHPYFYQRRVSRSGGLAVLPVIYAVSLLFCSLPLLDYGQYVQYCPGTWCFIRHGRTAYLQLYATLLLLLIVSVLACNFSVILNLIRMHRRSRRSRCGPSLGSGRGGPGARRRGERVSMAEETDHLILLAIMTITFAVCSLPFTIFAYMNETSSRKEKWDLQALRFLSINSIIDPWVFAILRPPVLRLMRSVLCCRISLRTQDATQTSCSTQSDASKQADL
# Rev-erbA mod: modulators of human Rev-erb alpha DNA binding | Rev-erbα–FITC-DNA binding, fluorescence polarization, 90 min | P20393 | 370,000 tested, 0.79% active | activity, % at 10 µM;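 active = activity above about 14%, limit read from the data; passing the limit was not always enough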;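 note: 0% = DMSO wells with 35 nM protein and 100% = DMSO wells with 750 nM protein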
# RAM network inh: inhibitors of the yeast RAM network; S. cerevisiae dse1pr::URA3 reporter, 5-FOA growth OD615, 2 d; analog-sensitive cbk1-as2 kinase mutant strain; inhibition, % at 50 µM; 190,000 tested, 1.8% active; AID 868;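 active = inhibition above a set limit, 3 SD over mean compound inhibition, cut at about 8.4% in these data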;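 note: 0% = DMSO-only wells with no growth and 100% = 10 µM 1-NA-PP1 full growth; inhibition rescues growth on 5-FOA so higher OD means more RAM inhibition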
# PG9 Ab binder: small molecules binding HIV-1 gp120 antibody PG9 | TR-FRET gp120-PG9 antibody binding | inhibition, % at 6.7 µM | 360,000 tested, 0.43% active | AID 624416; in the data active = inhibition above about 8.5%
# PGE2 EP2 inh: blocks the human prostaglandin E2 receptor EP2; AID 1422; 260,000 tested, 0.52% active; C6 glioma cells expressing human EP2, cAMP TR-FRET; cells stimulated with saturating PGE2; inhibition, % at 25 µM; P43116;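 active = percent inhibition above 40 after rounding to a whole number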;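 note: rat C6 glioma host cells with rolipram phosphodiesterase inhibitor present; the protocol text gives 20 µM as final concentration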
# An asterisk follows results filed as active; . = no result shown; ! = not active in a repeat.
SMILES,SKN-1 inh,EP2 mod,Rev-erbA mod,RAM network inh,PG9 Ab binder,PGE2 EP2 inh
O=C(COC(=O)/C=C/c1ccccc1)Nc1cccnc1Cl,14.3,.,-1.1,.,-0.1,.
CSc1nc(N(C)CCO)c2sc3nc(-c4ccco4)c4c(c3c2n1)CCC4,-0.3,10.7,.,2.0,.,17.4
Cc1nn(-c2ccccc2)c(Cl)c1C(=O)N(Cc1nc2ccccc2c(=O)[nH]1)C1CCCCC1,.,26.0,.,.,.,13.0
O=C(Nc1ccc(Cl)cn1)c1ccc2c(Cl)c3c(nc2c1)CCC3,-7.1,18.5,-1.8,.,1.2,6.7
CO/N=C/C(=N\Nc1ccc(OC)cc1)C(=O)c1ccc(F)cc1,7.1,43.3,2.3,9.2*,0.1,7.3
N#Cc1ccc(CN2CCN(C(=O)c3cc(C4CC4)nn3-c3ccccc3)CC2)cc1,38.0*,.,-3.8,.,-0.4,.
Cc1cnc(C(=O)N(CCCn2ccnc2)C2C(=O)Nc3ccccc3N=C2c2ccccc2)cn1 (configuration not stated),37.1*,.,-7.3,.,-1.3,.
CCOC(=O)CC1C(=O)NCCN1c1nc2ccc(C)cn2c(=O)c1/C=C1\SC(=S)N(CC(C)C)C1=O (configuration not stated),42.4*,-25.5,.,.,.,8.5
O=C(CNC(=O)c1ccc(Cl)cc1)OCC(=O)c1ccccc1,6.6,.,1.9,.,-0.9,.
Cc1cc2cc(CN(Cc3ccco3)C(=S)NCc3ccco3)c(=O)[nH]c2cc1Cl,.,7.8,.,.,.,5.2
CCCCC(=O)Nc1nn(C)c2nc3c(C)cccc3cc12,0.7,-7.9,-2.1,5.3,0.0,14.6
CS(=O)(=O)N(CC(=O)N1CCOCC1)c1ccc(Cl)cc1Cl,.,9.4,.,.,.,12.8
CCOc1cc(C(=S)N2CCCCC2)ccc1OC,.,-26.9,.,.,.,11.4
Cc1ccc(NC(=O)c2cc(N3C(=O)C=CC3=O)ccc2N2CCOCC2)cc1,3.2,-71.7,5.6,-3.1,1.4,117.7*
CN(C)S(=O)(=O)Oc1cccc(C(=O)Nc2cccc(Cl)c2)c1,-6.5,-55.7,.,2.1,0.3,27.6
COc1cc([N+](=O)[O-])cc(/C=C2/SC(=S)N(Cc3ccccc3)C2=O)c1O,52.2*,.,-6.1,.,0.2,.
COc1cc(C)c(C)cc1S(=O)(=O)N1C(C)CCCC1C (configuration not stated),.,21.5,.,.,.,12.0
O=C(COC(=O)Cc1c(Cl)cccc1Cl)Nc1ccccc1-c1ccccc1,1.5,40.9,-1.7,10.4*,-2.8,11.6
N#Cc1c2n(c3c(=O)n(CC(=O)c4ccc(Br)cc4)cnc13)CCCC2,24.3,3.1,8.1,3.9,-0.2,13.7
CCN1CCN(C(=O)CN(c2ccc(Cl)c(C(F)(F)F)c2)S(C)(=O)=O)CC1,.,20.0,.,.,.,10.7
COc1ccc(/C=C2\SC(=NCc3ccccc3)N(Cc3ccccc3)C2=O)cc1OC,-27.0,31.4,7.1,9.4*,0.7,7.0
CC(C)C(OC(=O)CN1C(=O)COc2ccccc21)C(=O)NC1CCCC1 (configuration not stated),-13.2,22.5,-5.3,0.6,-0.7,8.2
Cc1ccc(S(=O)(=O)N(Cc2ccc(Cl)cc2)c2ccccc2C(=O)NCc2ccco2)cc1,-0.3,38.6,2.8,8.9*,-0.5,10.7
NC(=O)Cc1nc(-c2ccc(Br)cc2)cs1,11.9,-4.4,-1.8,-0.4,-0.6,9.1
COc1ccc(CCNC(=O)COc2ccc(S(=O)(=O)NC3CCCCC3)cc2Cl)cc1,0.2,-28.0,-1.9,10.0*,-1.5,4.7
SMILES,SKN-1 inh,EP2 mod,Rev-erbA mod,RAM network inh,PG9 Ab binder,PGE2 EP2 inh
CC(C)C(=O)Nc1ccc(NC(=O)c2sc3cc(Cl)ccc3c2Cl)cc1,.,-14.6,.,.,.,10.0
O=C(CSc1nnc(CN2CCOCC2)n1-c1ccc(Cl)cc1)N1CCc2ccccc21,42.4*,.,8.4,.,-1.1,12.8
Cc1cc2cc(CNC(=O)Nc3ccccc3)ccc2n1C,38.5*,0.5,-7.9,5.2,-2.0,7.9
C=CCN=C1S/C(=C/c2ccc([N+](=O)[O-])cc2)C(=O)N1CC=C,-3.4,3.5,-2.9,.,-0.6,0.9
O=S(=O)(c1ccccc1)N1CCN=C1SCc1ccc(Cl)cc1,8.9,-18.2,3.6,0.7,-0.4,13.2
COC(=O)C1=C(C)NC(=O)C1(NC(=O)c1ccncc1)C(F)(F)F (configuration not stated),-5.3,10.1,0.4,0.8,-3.7,7.9
COc1ccc(C(=O)NCC(C)(C)SCc2c(C)cc(C)cc2C)cc1,-4.6,-13.1,0.1,9.3*,-0.7,15.3
CC1(C)Cc2ccccc2-c2nc3n(c(=O)c21)CCCS3,12.2,63.8*,6.5,5.0,-0.8,7.7
Clc1ccc(/C=C/c2nc(Cl)c(-c3ccc(Cl)cc3)c(Cl)n2)cc1,3.3,18.0,-1.4,.,0.4,42.7*!
